Laboratory results published in PubChem BioAssay AID624116 (National Center for Advancing Translational Sciences (NCATS), 2012).
Results filed as inconclusive are left out. Active and inactive are the calls of the source. The call rests on the fitted dose curve; in most records, active means well fitted activation curve with a large enough effect; inconclusive means small, poorly fitted or top-dose-only effect; inactive means no such curve, though single readings can be large or run the other way.

test: qHTS Assay for Rab9 Promoter Activators: Hit Validation Using Renilla Luciferase Read-Out for Rab9; conditions: Huh7 Rab9 promoter Renilla luciferase reporter, 24 h; series mostly up to 76.9 µM; activation, negative = inhibition: at the top concentration; further: % of control where 0% means no effect
Text: Niemann Pick Type C (NPC) is a rare neurodegenerative lipidosis that is characterized by lipid storage in the endosomal/lysosomal system. Treatment modalities for this devastating disease are currently non-existent due to the severe obstacles associated with accessing the central nervous system with proteins or genes. The majority of mutations causing NPC disease are missense mutations that are distributed throughout the length of the NPC1 protein, with the most prevalent being the I1061T allele. Although NPC1 mutant proteins may be functional, they are typically trapped in the ER due to misfolding. […] We have developed and optimized a cell based renilla luciferase reporter assay in 1536 well format for the identification of up-regulators of the mutant Rab9 promoter. This assay presents data on the validation of hits from the primary screen, which used a firefly luciferase read-out. NIH Chemical Genomics Center [NCGC] NIH Molecular Libraries Probe Production centers Network [MLPCN] MLPCN Grant: MH089375 Assay Submitter (PI): Yiannis A. Ioannou
Huh7 cells stably expressing NPC promoter-luciferase will be seeded at 1,500 cells/well in 5 uL in 1,536-well white opaque plates with 23 nL/well of compound in DMSO solution. The assay plates will be incubated at 37 deg C for 24 hours, after which 3 uL/well BriteLite plus luciferase detection reagent mixture (Perkin Elmer) will be added. Luminescence signal will be measured in a ViewLux plate reader (Perkin Elmer) after a 10 minute incubation at the room temperature.

Compound | activation, negative = inhibition
CN1CCc2cc3c(c4c2C1Cc1ccccc1-4)OCO3 (stereo unspecified) | -35.6% (inactive)
CCC(=NCc1cccnc1)c1c(O)n(-c2ccccc2)c(=O)[nH]c1=O | -4.69% (inactive)
COc1cccc(CCNCc2ccc(SC)cc2)c1 | -12.3% (inactive)
Cc1cccn2c(NCC3CCCO3)c(C(C)C)nc12 (stereo unspecified) | -5.59% (inactive)
COc1ccc(C(CC(=O)N2CCC3(CC2)OCCO3)NS(=O)(=O)c2ccc(F)cc2)cc1 (stereo unspecified) | 15.6% (inactive)
O=C1c2ccccc2C(=O)N1Cc1nc2ccccc2c(=O)n1-c1cccnc1 | -4.75% (inactive)
